These results are taken from PubChem BioAssay AID1159506 (National Center for Advancing Translational Sciences (NCATS), 2015).

The full ranking holds about 59,000 sequences; the median of the read-out is about -0.00055, and the lowest 2% start at about -2. This is one part of a sample in which the lowest values are shown more often than they occur.

The nature of the assay: Identification of proteins required for the processing of the EWS-FLI1 nascent transcript.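 Also: robust z of luciferase light less the median z of siRNAs with the same seed.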 The following applies: TC32 Ewing sarcoma NR0B1-luc vs CMV-luc (EWS-FLI1 target promoter against control promoter), 48 h; screened at 20 nM (by protocol). The method, then:
Ewing sarcoma (ES) cells depend on the EWS-FLI1 fusion transcription factor for cell survival. Using an assay of EWS-FLI1 activity and genome-wide siRNA screening we have identified proteins required for the processing of the EWS-FLI1 nascent transcript. Parallel genome-wide siRNA-mediated RNAi screens were conducted in Ewing sarcoma TC32 cell lines expressing a luciferase (luc) reporter protein driven by either the promoter of the EWS-FLI1 target gene NR0B1 (TC32-NR0B1-luc) or the CMV promoter (TC32-CMV-luc). Luciferase activity was assessed 48 hours post siRNA-transfection.
Twenty microl of serum-free media containing Lipofectamine RNAiMax (0.05 microl) was added to wells containing siRNA (0.8 pmol). Lipid and siRNA were allowed to complex for 45 min at ambient temperature before addition of 600 cells in RPMI-1640, 20% FBS to yield final transfection mixtures containing 20 nM siRNA in RPMI-1640, 10% FBS. Luciferase expression was measured using OneGlo (Promega, Madison, WI). The genome-wide screening campaign was conducted using Ambion's human genome library version 4.1 (Ambion, Austin TX). This library targets approximately 21000 human genes, three siRNAs per gene. Each siRNA is arrayed in an individual well of a 384-well plate. Parallel transfections were conducted in TC32-NR0B1-luc and TC32-CMV-luc cell lines and luciferase expression (OneGlo, Promega) was assayed 48 h later on a PerkinElmer Envision 2104 Multilabel plate reader (PerkinElmer, Waltham, MA). Qiagen's AllStars Negative control was incorporated on all screening plates for normalization (16 wells per plate). Qiagen, Germantown, MDsiGL4 was incorporated as a positive transfection control (16 wells per plate) on all plates. […] The raw luciferase data for the NR0B1- and CMV-luc screens were normalized and z-score-MAD transformed using standard methods (Chung et al., 2008). The miRNA-like seed sequence of every siRNA was determined and the median z-score for all siRNA sequences with the same seed sequence was calculated. This z-score was subtracted from the z-score associated with each siRNA with that seed sequence to generate a seed-adjusted z-score value (Z) that was used when the results for the three siRNAs corresponding to each gene were compared (Marine et al., 2012)
As for UCAGGUUGAUGAAAUGGGC against PRDM15, the seed-corrected z-score was determined as -0.519. Regarding UACGUAGUCGUCAUCAUCU against FAM83G, the seed-corrected z-score is -0.453. In the case of UCAUUAGUAAUAUCGUCGG against HSP90AA1, the seed-corrected z-score is -0.64. On to UGAAGUUACAUUCAGUUCU against ZFAND3, for which the seed-corrected z-score is 0.106.

UUCACGAGUAGAGAUGUGG against ULK4 displayed a seed-corrected z-score of -0.0896. Turning to AGACUGAUGGUAGUGGUGG against PRRT1, the seed-corrected z-score was found to be -0.57. UUAGCUGCAUGAUACCAGG against FAM151B showed a seed-corrected z-score of -2.3. For AUCUAUUAUGGUUUCGAUC against BAZ1B, the seed-corrected z-score was -0.12.

UACACUAGCAGUGACCAUG against MBOAT1 showed a seed-corrected z-score of 0.0459.

AGUGGGAUAAGGGCUCUGA against TMEM132A returned a seed-corrected z-score of -5.72. For UUUAGUUCACCCUGAAUCG against NUP54, the seed-corrected z-score amounted to -0.0579. In turn, AUUGUAUCCUGCUGAGUCC against FOXJ2 showed a seed-corrected z-score of -0.984. In turn, UCUGGAAUUUGACUGCUCG against RPL24 displayed a seed-corrected z-score of -0.838.

Sequence UAGUUGCCUAAUUACACUG against MYO3A returned a seed-corrected z-score of -2.22.

As for UCUGAUGACUGUUUACAGC against ZNF180, the seed-corrected z-score is 0.161. Sequence UCACUGAUUCUAGAUGAUG against SPIN3 came in with a seed-corrected z-score of -0.422. On to UUUGGUUUGGAAAAGGUAC against KMT5A, for which the seed-corrected z-score was 0.072. With AACUGGAUAGGAGGACUGC against HSF5, the seed-corrected z-score came out at -0.327. Regarding UCUUUGCUAAGCUCGGAGG against RAD51C, the seed-corrected z-score is -2.07. As for UAGCCUAUCAAUGAAACCU against ZNF222, the seed-corrected z-score was 0.694. As for UUUCGUUCUUACGAGAUCC against PKHD1L1, the figure is 1.16; as for AAUUCGCAAAGAAUGAUGC against CNN1, 0.159; as for UCGUUUCUGUGCUCCGUCC against PCP2, 0.0855. Sequence AGGAGACUCAGCUUGAUCC against SPATA45 displayed a seed-corrected z-score of -2.01.

The sequence UCCCGUUCAAUCUCCCACC against RNF113B yielded a seed-corrected z-score of -0.595. Consider AAUUUGACCUCAUCCAUUU against FAM47C, for which the seed-corrected z-score is -0.798. Take UAGGUGAUAUCUCUCCGCC against TGM4: the seed-corrected z-score is -0.284. Regarding UUAUUUAUCUGAGUUGUGA against NFIA-AS1, the seed-corrected z-score is -2.52. On to AUUGCUACUGAUAUAAGCC against DICER1, for which the seed-corrected z-score was -0.452. As for UAAGUAACCCAAGUAUUGC against C2orf69, the figure is 0.361; as for AAUGGGAAAAGAAUUGCUU against IGFBP7-AS1, 0.0752. Sequence UUGCUUUCCACAACGAGAU against CHL1-AS2 registered a seed-corrected z-score of -0.29. In turn, ACGGUUUCAAUAUCUAACG against FAM160B1 registered a seed-corrected z-score of -14.4. As for UUCAGCAUAAAGACUGAUC against VPS41, the figure is -0.683; as for UGACUUUACCUCAAAGUUG against PRPF19, -0.0138. For the sequence UUCAUUCUCUGCAAAAUCC against NSMCE1, the seed-corrected z-score is -0.305. Turning to UGUAGGAUCUGUCUCCAGG against LOC728587, the seed-corrected z-score came out at -0.669. AAGAGAUCCAGCUUCCUGC against SPEG yielded a seed-corrected z-score of -0.187. As for UUCAUUAUUAUCUCAGGAG against RFC3, the figure is -1.02. Take UCUGCGUUCUGAUUGGUGG against ANKRD55: the seed-corrected z-score is -4.59. As for ACUCCAAUCAGUACAGUCC against NUP210L, the seed-corrected z-score is -0.264. In turn, AAUGUUGUGAUUAAGUAAG against DFNB59 showed a seed-corrected z-score of -2.62. On to UGCUCUAUCUCUGUCAGGG against RORC, for which the seed-corrected z-score worked out at 0.626. The figure for UUUGUGCAUGCUGUCGUUC against TNIP2 is -0.335. In turn, UGAGUUCUGAUCGCAGUUC against MCC showed a seed-corrected z-score of -0.00975. The figure for UUACAUAUCACGUACAUCC against SENP8 is 0.448.

The sequence UAAGUGAUUGGAGGUAAAG against LOC727775 showed a seed-corrected z-score of 0.67. Turning to UAAGCAACAGGAGCUCAGU against KRT6B, the seed-corrected z-score came out at 0.507. As for UAUGAGGUAAAGUGGGAAG against LCE2A, the figure is -2.17. For the sequence ACAGAUCAAAGAACUGUCC against LGALS4, the seed-corrected z-score turned out to be 0.144.

For AUUCGAACAACAUUUCUUC against ANOS1, the seed-corrected z-score came to -0.592. Regarding UUACGGAUCAUGUGGUCUU against SCNN1B, the seed-corrected z-score came to 0.029. UAUCGUAAAAUCACAUGAG against AMFR had a seed-corrected z-score of 0.503. In the case of UGAACUUGCACACUUGAGU against KLK7, the seed-corrected z-score is 0.253. The figure for UAUCUAGUAGUAGUUCACC against CAB39 is 0.229; for AACUUUUCACUGGUGACCC against C7orf55 it is -0.00837; for UAACGGAUGGUGUGGUUUC against BCOR it is -0.0753.

In the case of GUCUCUGGUACCUGUGUGC against LOC440300, the seed-corrected z-score is -0.25. Sequence UGUAGAGAUGCGGUGGUCC against BIRC5 registered a seed-corrected z-score of -2.18.

With UGCUCUUUUGCUUACGUGG against GAB1, the seed-corrected z-score was -1.74.

UCUUUAUCAAAUCUGAGUG against FANCC registered a seed-corrected z-score of 0.127.

Sequence UUAUUGUUCUUUCGGAUCC against SELP had a seed-corrected z-score of 0.564. Take UCCUGAACAGGCUUAUCCC against AXIN1: the seed-corrected z-score is 0.946.

UUAGAAAUGCAAAUAAACU against TMSB15A registered a seed-corrected z-score of 0.478. As for UUCUGAUCCUGGAUGUUGC against R3HDM1, the seed-corrected z-score was 0.205. For AUUGAUGUCAAUCACAUGC against PCDHGA3, the seed-corrected z-score was -0.895. UAGCUUCGAAUAAACAUCC against FAM3D yielded a seed-corrected z-score of -4.22. UUCUAUUUAGGAGAGCUUC against RPS16P10 had a seed-corrected z-score of -1.32. In the case of UUUCCUUUGGUUGUUAAUG against FDX1, the seed-corrected z-score was -0.575.

As for UUCUUAGCUCCCACGAUCC against ZNF512, the seed-corrected z-score was 0.51.

For UACGUAGAUUUGGAAUUCC against ACO1, the seed-corrected z-score worked out at 0.682.

On to UUAGUACAGAUGCAGUUCU against OR56A5, for which the seed-corrected z-score is -14.6. As to AAUGAGAUAAUGUUGGUCA against SNX29P1, the seed-corrected z-score is -1.77.

Take UUGACAGCAAUCACAGUGG against AWAT2: the seed-corrected z-score is 0.583. In the case of UAUAACUUGAGAGUAGCUC against POPDC2, the seed-corrected z-score was 0.283.

UUGGAUCCAGUUGAUAACG against EPCAM: the seed-corrected z-score was 0.867. As to ACAGUUGCAACUUCCAUGC against KCND2, the seed-corrected z-score is -2.77. On to AAAUCCACAAUCCAGGGAG against SPATA31E2P, for which the seed-corrected z-score amounted to 0.176. For the sequence UUAAAGACUCGGUUCACUG against PLXNA3, the seed-corrected z-score came to -1.44. On to AAUGUCAUUGCUGCGGUCC against SH3KBP1, for which the seed-corrected z-score worked out at -0.331.

The sequence UACGAAUCAAACCAAGAUC against RASGRP3 registered a seed-corrected z-score of -0.4.

For UUCUUCAUGCGCAGUGUGG against INF2, the seed-corrected z-score was 0.288. The figure for UGACGUGUCAUUCUCAUAC against ZNF69 is -2.01; for AUGUUUUUCAAGUAGCUUC against CDRT4 it is -1.38; for UCCGGAAUGUCGAUGCCCU against DUX5 it is -0.471.
